Data published in article PMC4552634, “A New Set of Chemical Starting Points with Plasmodium falciparum Transmission-Blocking Potential for Antimalarial Drug Discovery” (PLoS ONE, 2015).
Where two headings read alike, the source gives them in different places. Hit rate of the full screen: of about 13,000 compounds, about 3,200 (25%) showed an effect of 50% or more. The list shows a part of the results.

System: P. falciparum stage V gametocytes
Set-up: BacTiter-Glo ATP luminescence viability of purified stage V gametocytes in 384-well plates, per cent inhibition versus DMSO
Conditions: 48 h, 5 µM, inhibitor

Row | SMILES | % Inhibition | % Inhibition (% Inhibition)
1 | COc1ccc(-c2ccc(NC(=O)c3cccc(Cl)c3)cc2)cc1CN1CCCC1 [TCMDC-132525] | 40.62% | 
2 | Cc1cccc2nc(-c3ccc(-c4cccc(CNCC5CCCO5)c4)cc3)[nH]c12.O=C(O)C(F)(F)F (stereo not drawn) [TCMDC-133098] | -5.371% | 
3 | Cc1[nH]c(C)c(-c2ccc(OCCCCSc3ccncc3)cc2)c(=O)c1Br [TCMDC-135256] | 73.89% | 
4 | CCOC(=O)c1ccc(NC(=O)Nc2cccc(-c3cccc(-c4nc5ccccc5[nH]4)c3)c2)cc1 [TCMDC-133263] | 2.081% | 
5 | O=C(NC1CCC(N2CCN(c3cccc4[nH]ccc34)CC2)CC1)c1cc2cccnc2[nH]1 (stereo not drawn) [TCMDC-134216] | -40.15% | 
6 | COc1ccc(-c2ccccc2CNC2Cc3ccccc3C2)cc1S(=O)(=O)NCCN1CCCC1 [TCMDC-132211] | 56.67% | 
7 | c1ccc2sc(Sc3ncnc4sccc34)nc2c1 [TCMDC-125539] | 99.53% | 
8 | CC(C)(CNCc1cccc(Oc2cccc(C(F)(F)F)c2)c1)c1nc(-c2ccc(Cl)c(O)c2)c(-c2ccnc(N)n2)[nH]1 [TCMDC-141166] | 55.63% | 
9 | Cc1ccc(C(=O)Cn2nc(-c3ccc(C)c(S(=O)(=O)N4CCCCC4)c3)ccc2=O)cc1 [TCMDC-124714] | 32.41% | 
10 | O=C(Nc1cccc(CN2CCCN(Cc3ccc(O)cc3)CC2)c1)c1cccc(Cl)c1 [TCMDC-141817] | -7.519% | 
11 | Cc1cccc(C(=O)Nc2ccnc(N(C)C3CCN(CC(C)C)CC3)c2)c1 [TCMDC-135023] | -10.51% | 
12 | O=C(NC1CCN(CCN2CCC(c3ccccc3C(F)(F)F)CC2)CC1)c1ccc(-c2ccc(Cl)cc2)cc1 [TCMDC-138809] | -39.81% | 
13 | CCCSc1nc2c(c(=O)n1CCc1ccccc1)C1(CCCC1)Cc1ccccc1-2 [TCMDC-123890] | -17.67% | 
14 | COc1ccc(N2C(N)=NC(N)=NC2(C)C)cc1 [TCMDC-124269] | -3.695% | 
15 | CC(C)C[C@@H](CNC[C@H](CC(C)C)NC(=O)OC(C)(C)C)NC(=O)OC(C)(C)C [TCMDC-132080] | -74.95% | 
16 | COC(=O)[C@@H](NC(=O)[C@@H](Nc1ccc(C#N)c2ccccc12)C(C)(C)C)c1ccc(O)cc1 [TCMDC-136607] | 78.97% | 
17 | O=C(Nc1cccc(-c2cccc(-c3nc4ccc(F)cc4[nH]3)c2)c1)c1cnc[nH]1 [TCMDC-136932] | -61.11% | 
18 | COc1ccc(Cn2c(Nc3cccc(C(F)(F)F)c3)nc3cc(C(=O)NC4CC4)cnc32)cc1Cl [TCMDC-138554] | -4.933% | 
19 | O=C(/C=C/c1ccc(Cl)c(Cl)c1)NCCCCCCN1CCCN(C(=O)Nc2cc(Cl)cc(Cl)c2)CC1 [TCMDC-135936] | -15.47% | 
20 | O=C(C=Cc1ccc(Cl)c(Cl)c1)NCCCCCN1CCC(CCNS(=O)(=O)c2ccc(Br)cc2)CC1 [TCMDC-139586] | 95.36% | 
21 | Cc1cccc(-c2nc3cc(NC(=O)c4ccc([N+](=O)[O-])o4)ccc3o2)c1 [TCMDC-123925] | 17.49% | 
22 | CN(C)CCOc1ccc2c(c1)CN(C)CC2c1ccccc1 (stereo not drawn) [TCMDC-131410] | 7.627% | 

Row | SMILES | % Inhibition | % Inhibition (% Inhibition)
23 | O=C(COc1ccc(Cl)c(Cl)c1)NCCCCCN1CCCN(C(=O)Nc2cc(Cl)cc(Cl)c2)CC1 [TCMDC-136293] | 78.53% | 
24 | CC(CNC(=O)c1cc2c(Cl)cc(Cl)cc2[nH]1)CNc1cc(=O)c2ccccc2[nH]1 (stereo not drawn) [TCMDC-140624] | -21.72% | 
25 | Cc1cc(C(=O)CN2C(=O)NC3(CCCc4ccccc43)C2=O)c(C)n1Cc1ccc(F)cc1 (stereo not drawn) [TCMDC-125057] | -27.15% | 
26 | Cc1cccc(CNc2nc(C)cc(N[C@@H](Cc3ccccc3)C(=O)NCc3cccc(F)c3)n2)c1 [TCMDC-134887] | 21.53% | 
27 | Cn1cc(CN2CCC(OC(c3ccccc3)c3ccc(Cl)cc3)CC2)cn1 (stereo not drawn) [TCMDC-136165] | 63.85% | 
28 | CC(C)CCN1CCC(Oc2ccc(NC(=O)c3cccs3)cc2Cl)C1 (stereo not drawn) [TCMDC-133979] | 54.06% | 
29 | CCOc1cccc(C(=O)Nc2ccc(-c3nc4ccccc4[nH]3)cc2)c1 [TCMDC-123752] | 24.98% | 
30 | O=C(NCCCCCN1CCCN(C(=O)Nc2ccc(Cl)c(C(F)(F)F)c2)CC1)C1CC1c1ccc(Cl)c(Cl)c1 (stereo not drawn) [TCMDC-136255] | -20.94% | 
31 | CSCCCN1CCC(O)(c2ccc3oc(C(=O)Nc4ccc5sc(C)nc5c4)cc3c2)CC1 [TCMDC-124646] | 11.7% | 
32 | CCN(CC)/C(=N/C(=N)Nc1ccc(C)cc1)NCCCCCCN/C(=N\C(=N)Nc1ccc(C)cc1)N(CC)CC [TCMDC-131810] | 116.5% | 
33 | CN(C)CCCN(C)C(=O)c1cc2cc(-c3ccccc3)ccc2n1S(=O)(=O)c1ccccc1 [TCMDC-139127] | 25.92% | 
34 | CN(CCON1C(N)=NC(N)=NC1(C)C)c1ccccc1 [TCMDC-131733] | 4.514% | 
35 | COc1cccc(C(=O)N2CCN(Cc3cccc(NC(=O)c4cccs4)c3)CC2)c1 [TCMDC-136327] | -13.29% | 
36 | O=C(Nc1cccc(-c2ccc(CN3CCCC3)cc2)c1)c1cccc(Cl)c1 [TCMDC-132643] | 24.88% | 
37 | Cc1cccc(C)c1CNc1nc(N2CCOCC2)cc2c(C)c(C)[nH]c12 [TCMDC-134210] | 43.54% | 
38 | COc1cc2nc(N3CCC(CNC(=O)c4cc5ccccc5s4)CC3)nc(N)c2cc1OC [TCMDC-138189] | 0.3187% | 
39 | O=C(NC1CCCCN(Cc2ccccc2O)C1)c1ccc(-c2ccccc2)cc1 (stereo not drawn) [TCMDC-141746] | 61.29% | 
40 | CCN(CC)CCN(Cc1ccc(-c2ccc(C(F)(F)F)cc2)cc1)C(=O)Cn1c(CCc2cccc(F)c2F)nc(=O)c2ccc(C)cc21 [TCMDC-141086] | 74.83% | 
41 | CCN(CC)CCCOc1ccc(Nc2nccc(-c3c(-c4cccc(NC(=O)c5c(F)cccc5F)c4)nn4ccccc34)n2)cc1F [TCMDC-135920] | 94.91% | 
42 | Nc1nccc2ccc(-c3cccc(O)c3)cc12 [TCMDC-136758] | 44.67% | 
43 | O=C(Nc1ccc(Br)cc1)c1cc(Br)ccc1NS(=O)(=O)c1ccc(C(F)(F)F)cc1 [TCMDC-139752] | 29.13% | 
44 | CCN(CC)CCNc1ccnc2c3ccccc3n(C)c12 [TCMDC-131844] | 2.979% | 

Row | SMILES | % Inhibition | % Inhibition (% Inhibition)
45 | Cc1ccc(NC(=O)Nc2cccc(Cl)c2)cc1-c1ccc(C(=O)Nc2ccncc2)cc1 [TCMDC-133699] | 10.77% | 
46 | COc1ccccc1N1CCN(CCCCN(C(=O)Nc2cccc(Cl)c2)C(=O)Nc2cccc(Cl)c2)CC1 [TCMDC-131986] | -74.5% | 
47 | CCCc1cc(NC2CCN(C)CC2)nc(Nc2ccc(F)cc2)n1 [TCMDC-134004] | 57.16% | 
48 | O=C(Nc1cccc(C(F)(F)F)c1)c1ccc(S(=O)(=O)NCC2CCCN(CC3CCCCC3)C2)cc1 (stereo not drawn) [TCMDC-132777] | 92.44% | 
49 | Cc1nc(-c2cccc(NC(C)C(=O)Nc3cc(C(F)(F)F)ccc3N3CCOCC3)c2)cs1 (stereo not drawn) [TCMDC-125304] | -35% | 
50 | O=C(Nc1cc2cc(-c3ccc(CN4CCCCC4)cc3)ccc2n2cnnc12)NC1CCCC1 [TCMDC-136882] | 63.39% | 
51 | O=C(Nc1ccc(C(=O)N2CCN(CCN3CCN(c4cccc(C(F)(F)F)c4)CC3)CC2)cc1)c1cc(Cl)cc(Cl)c1 [TCMDC-138146] | -60.88% | 
52 | COc1ccccc1-c1ccc2nnc(SCC(=O)Nc3ccc4c(c3)OCCO4)n2n1 [TCMDC-124319] | 10.92% | 
53 | Cc1cccc2[nH]c(-c3ccc(-c4ccc(NC(=O)NCc5cccc(F)c5)cc4)cc3)nc12 [TCMDC-133294] | -5.117% | 
54 | CC1(C)CCC(C)(C)c2c1ccc(C1CCN(CCCCNC(=O)c3ccc(-c4ccc(C#N)cc4)cc3)CC1)c2O [TCMDC-135505] | 91.89% | 
55 | CCOc1cc2c(cc1S(=O)(=O)c1ccc(COc3ccc(C(F)(F)F)cc3)cc1)CCN(C)CC2 [TCMDC-134264] | 39.44% | 
56 | CC(C)CCn1c(Sc2ccc([N+](=O)[O-])cc2C(F)(F)F)nnc1-c1ccccc1Cl [TCMDC-135484] | 10.18% | 
57 | C=C[C@H]1CN2CC[C@H]1C[C@H]2[C@H](O)c1ccnc2ccc(OC)cc12 [TCMDC-125479] |  | -1.021%
58 | COc1ccc2nccc([C@@H](O)CN3CCC(NCc4[nH]c5ccccc5c4F)CC3)c2c1 [TCMDC-141052] | 4.499% | 
59 | c1ccc(Oc2ccc(Nc3ccnc4cc(-c5ccc(CN6CCNCC6)o5)ccc34)cc2)nc1 [TCMDC-138421] | 97.92% | 
60 | O=C(NCCN1CCC(NC(=O)c2ccc(-c3ccccn3)s2)CC1)c1cccc(C(F)(F)F)c1 [TCMDC-141952] | 4.93% | 
61 | CN(C)CCCN1CCN(C(=O)c2cc3cc(-c4ccccc4)ccc3n2S(=O)(=O)c2ccccc2)CC1 [TCMDC-139103] | 17.27% | 
62 | COc1ccc(OC)c(-c2ccc(O)c(CNCC(C)c3ccccc3)c2)c1 (stereo not drawn) [TCMDC-124647] | 7.623% | 
63 | COc1ccc(CNC2CCN(C)CC2)cc1-c1cccc(S(=O)(=O)NCc2ccccc2)c1 [TCMDC-132267] | 106.3% | 
64 | Oc1cc(Nc2ccnc3cc(I)ccc23)c(F)cc1Cl [TCMDC-138386] | -3.325% | 
65 | CN1CCCN(c2ccnc3cc4c(cc23)N(C(=O)c2ccc(Cl)c(Cl)c2)CC4)CC1 [TCMDC-140242] | 99.6% | 
66 | COc1ccc(Nc2ncc3c(-c4cccc(NC(=O)Cc5ccc(F)cc5)c4)c[nH]c3n2)cc1OC [TCMDC-135252] | -55.08% | 
